The values below come from PubChem BioAssay (Tox21).

Inconclusive results are not listed. A call without a number means that no potency is given here. The source made the active and inactive calls. The call rests on the fitted dose curve; in most records, active means well fitted inhibition curve with a large enough effect in the repeat runs; inconclusive means weak or mixed curves; inactive means flat fitted curve, though single readings scatter.

Chain of Voltage-gated inwardly rectifying potassium channel KCNH2 (Homo sapiens) (Q12809 whole entry, looked up): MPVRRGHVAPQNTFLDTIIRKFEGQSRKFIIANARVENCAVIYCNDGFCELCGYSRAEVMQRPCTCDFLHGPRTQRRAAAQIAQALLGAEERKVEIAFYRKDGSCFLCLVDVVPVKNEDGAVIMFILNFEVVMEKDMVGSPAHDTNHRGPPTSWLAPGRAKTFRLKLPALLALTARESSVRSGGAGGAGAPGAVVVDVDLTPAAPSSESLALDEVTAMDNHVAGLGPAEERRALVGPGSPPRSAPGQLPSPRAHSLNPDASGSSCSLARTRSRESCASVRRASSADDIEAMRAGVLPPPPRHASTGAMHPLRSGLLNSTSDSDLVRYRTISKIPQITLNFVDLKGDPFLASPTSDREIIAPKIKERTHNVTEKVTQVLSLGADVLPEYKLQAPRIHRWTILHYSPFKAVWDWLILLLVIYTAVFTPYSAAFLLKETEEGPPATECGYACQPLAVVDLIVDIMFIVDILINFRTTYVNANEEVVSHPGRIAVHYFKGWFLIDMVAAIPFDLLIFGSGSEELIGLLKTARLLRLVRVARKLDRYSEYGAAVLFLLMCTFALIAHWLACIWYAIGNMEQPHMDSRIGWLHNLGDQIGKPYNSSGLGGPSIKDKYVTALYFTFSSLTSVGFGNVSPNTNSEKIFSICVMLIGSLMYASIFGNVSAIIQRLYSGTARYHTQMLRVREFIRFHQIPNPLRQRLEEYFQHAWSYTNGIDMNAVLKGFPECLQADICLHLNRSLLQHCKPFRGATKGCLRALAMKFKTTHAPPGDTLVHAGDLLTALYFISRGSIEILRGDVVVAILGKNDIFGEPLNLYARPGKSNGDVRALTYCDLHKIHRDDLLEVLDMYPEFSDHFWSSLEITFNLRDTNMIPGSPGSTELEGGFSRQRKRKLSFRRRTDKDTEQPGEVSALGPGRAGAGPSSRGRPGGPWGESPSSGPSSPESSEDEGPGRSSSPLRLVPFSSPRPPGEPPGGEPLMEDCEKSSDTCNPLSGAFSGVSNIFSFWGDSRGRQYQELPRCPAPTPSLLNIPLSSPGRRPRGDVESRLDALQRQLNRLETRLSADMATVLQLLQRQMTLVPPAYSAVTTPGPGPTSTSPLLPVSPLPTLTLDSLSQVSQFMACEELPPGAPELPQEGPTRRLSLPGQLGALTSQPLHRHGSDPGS

The assay has as its target Voltage-gated inwardly rectifying potassium channel KCNH2 (Homo sapiens) (UniProt Q12809). Kind of assay: Human Ether-a-go-go-Related Gene (hERG) channel small molecule antagonists: fluorescence cell-based qHTS assay (AID 1671200). Further: nearly all actives have a fitted effect of over 50% in size. To be noted: hERG-U2OS cells, FluxOR thallium flux fluorescence; series mostly up to 76.8 µM. The text has this:
National Center for Advancing Translational Sciences [NCATS]
U.S. Environmental Protection Agency [EPA]
National Institutes of Environmental Health Sciences [NIEHS]
National Toxicology Program [NTP]
U.S. Food and Drug Administration [FDA]
Mutations in the hERG channel cause Long QT (LQT) syndrome. LQT syndrome is a cardiac disorder which can cause ventricle arrhythmia and sudden death. Additionally, compounds which block the hERG channel can cause acquired LQT syndrome. Several FDA approved drugs have been removed from the market due to their hERG blocking activity. A cell-based hERG channel inhibition assay can be used to screen chemical compounds that inhibit hERG channel. This assay measures hERG channel activity using thallium ions as surrogate ions to measure potassium into the cells.
Tox21 Assay Protocol Summary:
hERG-U2OS cells were resuspended in culture medium and dispensed into 1536-well, black wall/clear-bottom plates at 1000cells/well/3uL using a Multidrop Combi dispenser (Thermo Fisher, Waltham, MA). After plates were incubated at 37 C overnight, 3 uL of Loading Buffer provided by FluxOR II Potassium Ion Channel Assay kit (Thermo, Carlsbad, CA) was added to each well. The assay plates were then incubated at room temperature in the dark for 1h. […] After the assay plates were incubated at room temperature for 10 min, 1 uL of Stimulus Buffer provided by FluxOR II Potassium Ion Channel Assay kit was added into each well and fluorescence intensity (480nm excitation/540nm emission) was continuously measured for 2 min at 1 second intervals using a Functional Drug Screening System (FDSS) 7000EX kinetic plate reader (Hamamatsu, Japan).
With `CC(C)(C)OC(=O)N1C[C@@H](F)C[C@H]1C(=O)O`, the Potency result was “inactive”.

For `CC(C)CCCCCCN`, the Potency entry is “inactive”. `[O-][N+](=Nc1ccccc1)c1ccccc1`: the Potency entry is “inactive”. Still for that read-out and setting: with `N#CCN(CC#N)CCN(CC#N)CC#N` the entry was “inactive”.

For the compound `CCN(CC)C(=O)c1ccc(O)c(OC)c1`, the Potency result is “inactive”. As for `FC(F)(F)C(F)(F)C(F)(F)C(F)(F)C(F)(F)C(F)(F)C(F)(F)C(F)(F)C(F)(F)C(F)(F)F`, the activity change, negative = inhibition is 1.96% [at 6.97 µM] (inactive). For `CCCCCOC(=O)Nc1nc(=O)n([C@@H]2O[C@H](C)[C@@H](O)[C@H]2O)cc1F`, the Potency result is “inactive”. `O=c1[nH]c2ccccc2c(=O)n1CCCl`: the Potency entry is “inactive”. The same measure, in the same setting: the result for `CC(C)[C@H](N)C(=O)OCCOCn1cnc2c(=O)[nH]c(N)nc21` reads “inactive”. In the case of `CCCC=O`, the Potency entry was “inactive”. As to `C=C(C)[C@H]1CC=C(C)CC1`, the Potency result was “inactive”. Regarding `NC(=O)c1ncn([C@@H]2O[C@H](CO)[C@@H](O)[C@H]2O)c1N`, the Potency entry is “inactive”. For `CSc1ccc(C=O)cc1`, the Potency result was “inactive”. Same read-out and setting: with `NC(=O)c1c(Cl)cccc1Cl` the entry was “inactive”; with `CCCCNc1ccccc1`, “inactive”. Same read-out and setting: with `CCCOc1ccccc1-c1nc2n[nH]nc2c(=O)[nH]1` the entry was “inactive”; with `O=C(O)CCNC(=O)c1ccc(N=Nc2ccc(O)c(C(=O)O)c2)cc1`, “inactive”; with `COc1cc(CCC(C)=O)ccc1O`, “inactive”.

Regarding `COCCOC(=O)CC#N`, the Potency entry was “inactive”. On the same count and under the same terms, the result for `Fc1ccccc1-c1ccccc1` reads “inactive”; that for `CCCCCCCCCCCCCCCCCC(=O)OCCCCCCCCCCCCCC(C)C`, “inactive”; that for `Nc1ncnc2c1ncn2Cc1c(F)cccc1Cl`, “inactive”. `CCO[Si](C)(OCC)OCC`: the Potency entry is “inactive”.

Regarding `Nc1cc(N)cc(C(=O)O)c1`, the Potency result is “inactive”. Still for that read-out and setting: with `CCCCCCC(=O)OCC` the entry was “inactive”.

For `O=S(=O)(c1cccc2cnccc12)N1CCCNCC1`, the Potency result was “inactive”.

As for `O=S(=O)(O)c1ccccc1O`, the Potency result is “inactive”. With `CC(C)=CC(=O)O`, the Potency entry is “inactive”. The same measure, in the same setting: the result for `O=C1CC2(CCCC2)CC(=O)N1` reads “inactive”. The same measure, in the same setting: the result for `COc1nc(C)nc(N)n1` reads “inactive”. Consider `CCC(C)OC(=O)N1CCCCC1CCO` (stereo not given), for which the Potency result is “inactive”. On the same count and under the same terms, the result for `CCCC(C)CO` (stereo not given) reads “inactive”; that for `CCCc1ccccc1O`, “inactive”; that for `CCN(CC)S(=O)(=O)c1ccc(C(=O)O)cc1`, “inactive”. For the compound `CC(CCO)CCCC(C)(C)O` (stereo not given), the Potency entry is “inactive”. `NC(=O)CCCCC1CCSS1` (stereo not given): the Potency result is “inactive”. For the compound `CCCCN(CCO)CCO`, the Potency entry is “inactive”. On the same count and under the same terms, with `COc1cccc(Br)c1` the entry was “inactive”. On the same count and under the same terms, the result for `CC1=CC(=O)CCC1` reads “inactive”; that for `COC(=O)c1ccc(C(=O)OC)c(C(=O)OC)c1`, “inactive”.
